Experimental data as given in PubChem BioAssay (NCATS).
Several values for one entry are separate records, joined by “and”; a condition that tells them apart may be missing. Equal values may be shown once. Inconclusive results are not listed. Some compounds were tested as several samples or in several runs, with calls that do not always agree. Activity calls are given as the source filed them. Calls come from the whole dose curve; as a rule, active = well fitted curve in the direction sought with a large enough effect; inconclusive = small, poorly fitted or top-dose-only effect, or another doubt; inactive = no such curve, though single readings can be large; an effect the other way counts as inactive or inconclusive.

Assays:
[1] = molecular target: Cytochrome P450 3A7 (Homo sapiens) (UniProt P24462); experiment: Cytochrome P450 family 3 subfamily A member 7 (CYP3A7) small molecule antagonists: luciferase biochemical qHTS assay (AID 1963596); note: % is set by controls: 0 for no effect and ±100 for the full control effect; nearly all actives have a fitted effect of over 40% in size
Sequence of Cytochrome P450 3A7 (Homo sapiens) (P24462 whole entry, looked up): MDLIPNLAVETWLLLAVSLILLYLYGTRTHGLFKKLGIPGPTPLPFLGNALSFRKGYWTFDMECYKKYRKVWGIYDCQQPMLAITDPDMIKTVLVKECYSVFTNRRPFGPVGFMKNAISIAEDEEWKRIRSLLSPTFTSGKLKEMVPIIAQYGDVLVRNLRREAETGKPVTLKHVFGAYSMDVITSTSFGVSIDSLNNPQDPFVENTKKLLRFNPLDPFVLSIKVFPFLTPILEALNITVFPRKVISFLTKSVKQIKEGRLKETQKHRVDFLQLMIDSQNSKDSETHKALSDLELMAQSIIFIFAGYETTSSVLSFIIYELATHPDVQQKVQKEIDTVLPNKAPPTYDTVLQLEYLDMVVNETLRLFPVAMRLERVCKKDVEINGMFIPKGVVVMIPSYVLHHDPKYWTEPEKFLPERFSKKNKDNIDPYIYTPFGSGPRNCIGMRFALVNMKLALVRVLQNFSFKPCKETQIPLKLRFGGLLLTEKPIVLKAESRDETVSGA
Outline: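 Enzyme-substrate mix + cpd (DMSO), 10 min RT; + NADPH regen system, 1 h RT; + luciferin detection reagent, 20 min RT; luminescence read. Proluciferin substrate, P450-Glo format, 1536-well qHTS.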

[2] = Viability qHTS for spleen associated tyrosine kinase inhibitor (SYKi) naive MV4-11 cells (AID 1963823); note: nearly all actives have a fitted effect of over 40% in size; note: potency is the fitted concentration of half-maximal effect
Outline: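 Read-out: CellTiter-Glo luminescence. Exposure: 72 hr, 37 C, 5% CO2, 95% humidity. Cells: MV4-11 without SYK inhibitor history, 500/well, qHTS format.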

[3] = Viability qHTS for spleen associated tyrosine kinase inhibitor (SYKi) drug resistant MV4-11 cells (AID 1963824); note: nearly all actives have a fitted effect of over 35% in size; note: potency is the fitted concentration of half-maximal effect
Outline: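 SYK-inhibitor-resistant MV4-11 AML cells were seeded at 500 per well onto compound and cultured 72 hours (37 °C, 5% CO2). CellTiter-Glo was then added, and after 10 min at room temperature, luminescence gave viability.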

[4] = Cellular viability qHTS for adrenocortical cancer (ACC) cell line SW-13 (AID 1963989); settings: SW-13 ACC cells viability, CellTiter-Glo, 48 h; activity (max response): stronger effect = lower value; note: nearly all actives have a fitted effect of over 65% in size; note: potency is the fitted concentration of half-maximal effect;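 for activity (max response): cells grown in serum-free medium with ITS supplement; % is set by controls: 0 for no effect and ±100 for the full control effect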
Outline: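 IC50 and maximal-response values come from four-parameter logistic fits of titration data. SW-13 cells in serum-free medium received compounds (up to 46 uM final) for 48 h before CellTiter-Glo luminescence.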

[5] = Cellular viability qHTS for adrenocortical cancer (ACC) cell line NCI-H295R (AID 1963990); note: nearly all actives have a fitted effect of over 60% in size; note: potency is the fitted concentration of half-maximal effect;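 for activity change, negative = viability loss: 0% = DMSO only wells and -100% = full killing with cytotoxic reference compound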
Outline: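 Adrenocortical carcinoma cells, suspended at 300 000 cells/mL in serum-free DMEM plus ITS, rested overnight before pin transfer of compound. After two days' incubation, ATP-dependent luminescence was recorded and curve-fitted.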

CCn1cc(C(=O)O)c(=O)c2cnc(N3CCNCC3)nc21
active: Potency [3] 2.99 µM
inactive: Potency [1] | Potency [2] | activity (max response) [4] 3.41% | Potency [5]

CC(C)[C@@H]1CC[C@@H](C)CC1=O
inactive: Potency [1] | Potency [2] | Potency [3] | activity (max response) [4] 11.9% | Potency [5]

CCn1c(=O)c(-c2ccc(Cl)cc2Cl)cc2cnc(Nc3ccc(N4CCNCC4)c(F)c3)nc21
active: Potency [2] 82 nM and 118 nM | Potency [3] 231 nM and 186 nM
inactive: Potency [1] | activity (max response) [4] -23.5% | Potency [5]

OCC(O)CN1CCN(c2ccccc2)CC1 (stereo not given)
422 nM (active) and inactive: Potency [2]
inactive: Potency [1] | Potency [3] | activity (max response) [4] -5.47% | Potency [5]

O=C(O)Cc1cccc(-c2cc(CCCCCCc3ccc(O[C@H]4O[C@H](CO)[C@@H](O)[C@H](O)[C@@H]4O)c(-c4cccc(CC(=O)O)c4)c3)ccc2O[C@H]2O[C@H](CO)[C@@H](O)[C@H](O)[C@@H]2O)c1
inactive: activity change, negative = inhibition [1] -19.9% [at 0.91 µM] | viability (% of control) [2] 99.5% [at 0.588 µM] | viability, % of control [3] 113% [at 0.588 µM] | activity (max response) [4] 8.49% | activity change, negative = viability loss [5] -4.2% [at 0.587 µM]

CNC(=O)c1c(I)c(NC(C)=O)c(I)c(C(=O)O)c1I
inactive: Potency [1] | Potency [2] | Potency [3] | activity (max response) [4] 10% | Potency [5]

O=c1[nH]c(=O)c2ccccc2o1
inactive: Potency [1] | Potency [2] | Potency [3] | activity (max response) [4] 6.04% | Potency [5]

O=C(O)[C@H](O)c1ccccc1
inactive: Potency [1] | Potency [2] | Potency [3] | activity (max response) [4] 6.97% | Potency [5]

CC1(C)S[C@@H]2[C@H](N=CN3CCCCCC3)C(=O)N2[C@H]1C(=O)O
inactive: Potency [1] | Potency [2] | Potency [3] | activity (max response) [4] 3.39% | Potency [5]

CCN(CC)CC(=O)Nc1c(C)cccc1C(=O)OC
inactive: Potency [1] | Potency [2] | Potency [3] | activity (max response) [4] -5.08% | Potency [5]

CN1C(=O)CC[C@H]1c1cccnc1
inactive: Potency [1] | Potency [2] | Potency [3] | activity (max response) [4] 2.26% | Potency [5]

CC1(c2ccccc2)OC(C(=O)O)=CC1=O (stereo not given)
inactive: Potency [1] | Potency [2] | Potency [3] | activity (max response) [4] -17.9% | Potency [5]

CCN(CC)C(=O)c1cccc(C)c1
inactive: Potency [1] | Potency [2] | Potency [3] | activity (max response) [4] 6.94% | Potency [5]

Cn1c(=O)c2c(ncn2CC2OCCO2)n(C)c1=O
inactive: Potency [1] | Potency [2] | Potency [3] | activity (max response) [4] 8.06% and -6.96% | Potency [5]

CN(C)C1CCN(C(=O)c2ccc(NC(=O)Nc3ccc(-c4nc(N5CCOCC5)nc(N5CCOCC5)n4)cc3)cc2)CC1
active: Potency [2] 14.6 nM | Potency [3] 0.0184 µM | Potency [4] 251 nM | Potency [5] 2240 nM
inactive: Potency [1]

[O-][n+]1cccc(/C(Cl)=N/OC[C@@H](O)CN2CCCCC2)c1
inactive: Potency [1] | Potency [2] | Potency [3] | activity (max response) [4] 9.86% | Potency [5]

CC(=O)N[C@@H](CCC(N)=O)C(=O)O
inactive: Potency [1] | Potency [2] | Potency [3] | activity (max response) [4] 11.4% | Potency [5]

C[C@@H](O)[C@H]1C(=O)N2C(C(=O)O)=C([C@H]3CCCO3)S[C@H]12
inactive: Potency [1] | Potency [2] | Potency [3] | activity (max response) [4] 12.4% | Potency [5]

COC(=O)c1ccc(O)cc1
inactive: Potency [1] | Potency [2] | Potency [3] | activity (max response) [4] 11.5% | Potency [5]

O=C(O)c1cc(=O)c2ccccc2o1
inactive: Potency [1] | Potency [2] | Potency [3] | activity (max response) [4] -0.886% | Potency [5]

C[C@H]1C[C@H](O)c2ccsc2S1(=O)=O
inactive: Potency [1] | Potency [2] | Potency [3] | activity (max response) [4] 10.4% | Potency [5]

O=C(Nc1ccc(-c2ccnc(Nc3ccc(N4CCOCC4)cc3)n2)cc1)C1CCCN1 (stereo not given)
active: Potency [2] 1660 nM | Potency [3] 1.46 µM and 2.35 µM
inactive: Potency [1] | activity (max response) [4] -0.397% | Potency [5]

O=C(O)c1ccccc1OP(=O)(O)O
inactive: Potency [1] | Potency [2] | Potency [3] | activity (max response) [4] 16.4% | Potency [5]

CN(C)CCN(Cc1ccsc1)c1ccccn1
inactive: Potency [1] | Potency [2] | Potency [3] | activity (max response) [4] 6.67% | Potency [5]

O=C(/C=C/c1ccccc1)OCc1ccccc1
inactive: Potency [1] | Potency [2] | Potency [3] | activity (max response) [4] 5.62% | Potency [5]

CCCC(=O)Nc1ccc(OCC(O)CNC(C)C)c(C(C)=O)c1 (stereo not given)
inactive: Potency [1] | Potency [2] | Potency [3] | activity (max response) [4] 0.0374% | Potency [5]

CCC(C(=O)NC(=O)NC(C)=O)c1ccccc1 (stereo not given)
inactive: Potency [1] | Potency [2] | Potency [3] | activity (max response) [4] -1.46% | Potency [5]

Nc1nc2c(ncn2CCC(CO)CO)c(=O)[nH]1
inactive: Potency [1] | Potency [2] | Potency [3] | activity (max response) [4] -4.77% | Potency [5]

CCOC(=O)[C@H](CCc1ccccc1)N[C@@H](C)C(=O)N1CCC[C@H]1C(=O)O
inactive: Potency [1] | Potency [2] | Potency [3] | activity (max response) [4] 11.5% and -12% | Potency [5]

Cc1cc(NC(=O)C2=C(O)c3ccccc3S(=O)(=O)N2C)no1
inactive: Potency [1] | Potency [2] | Potency [3] | activity (max response) [4] -0.835% | Potency [5]

C[C@H]1O[C@@H](O[C@H]2[C@@H](O)C[C@H](O[C@H]3[C@@H](O)C[C@H](O[C@H]4CC[C@@]5(C)[C@H](CC[C@@H]6[C@@H]5C[C@@H](O)[C@]5(C)[C@@H](C7=CC(=O)OC7)CC[C@]65O)C4)O[C@@H]3C)O[C@@H]2C)C[C@H](O)[C@@H]1O
active: Potency [2] 103 nM and 118 nM | Potency [3] 58 nM and 118 nM | Potency [4] 70.8 nM | Potency [5] 126 nM
inactive: Potency [1]
